# Laboratory results as given in PubChem BioAssay (NCATS).
# Results filed as inconclusive are left out. Values without a mark were called inactive. Calls come from the whole dose curve.
# Assay: Cell Viability - BJ (AID 421);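 note: cells exposed to compound for 40 hours at 37 °C before readout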
# Settings: BJ fibroblast viability, qHTS
# Summary of the method: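 Cytotoxicity in human BJ foreskin fibroblasts is scored as loss of cellular ATP after a 40-hour exposure, measured by luciferase luminescence. Controls are DMSO and 100 uM tamoxifen.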
# Potency is the fitted concentration of half-maximal effect.
row,Compound,Potency [µM]
1,CC(C)N(C)C,> 92
2,CC(=O)c1cccc([N+](=O)[O-])c1,> 92
3,CC(=O)OCCC(C)C,> 92
4,CCN(Cc1ccccc1)c1ccccc1,> 92
5,Cc1ccc(C#N)cc1,> 92
6,Cc1ccccc1Br,> 92
7,O=P(O)(OCc1ccccc1)OCc1ccccc1,> 92
8,C=CCCC,> 92
9,CC(C)Nc1ccccc1,> 92
10,Cc1ccc(Br)cc1,> 92
11,S=C([S-])NCCNC(=S)[S-].[Zn+2],> 92
12,CC(C=O)Cc1ccc(C(C)(C)C)cc1 (stereo not given),> 92
13,CCCCCCCN,> 92
14,CC(C)C(C)C,> 92
15,CC(C)(C)c1ccc(OCC2CO2)cc1 (stereo not given),> 92
16,Cc1ccc2c(c1[N+](=O)[O-])C(=O)c1ccccc1C2=O,> 92
17,CCCCCCO,> 92
18,O=C(O)c1ccccc1Cl,> 92
19,Nc1cc(Cl)c([N+](=O)[O-])cc1O,> 92
20,COCCOC(=O)c1ccccc1C(=O)OCCOC,> 92

row,Compound,Potency [µM]
1,OCCO,> 92
2,CCC(C)=O,> 92
3,Nc1cc(S(=O)(=O)O)ccc1O,> 92
4,O=CNc1ccccc1,> 92
5,C=C(C)C(=O)OCC(C)C,> 92
6,CC(=O)c1ccc([N+](=O)[O-])cc1,> 92
7,Nc1cc([N+](=O)[O-])ccc1C(=O)O,> 92
8,C=CCCCCCCC=C,> 92
9,CC(C)CCOC(=O)/C=C/c1ccccc1,> 92
10,ClCCl,> 92
11,CO[Si](CCCNCCC[Si](OC)(OC)OC)(OC)OC,> 92
12,Cc1ccc(N(C)C)cc1,> 92
13,COC(=O)CCCC(=O)OC,> 92
14,CCCCN(CCO)CCCC,> 92
15,CCOC(=O)C(C)C(C)=O (stereo not given),> 92
16,C[C@@H]1CC2(OC3C[C@@]4(C)C5=CC[C@H]6C(C)(C)C(O[C@@H]7OC[C@@H](O)[C@H](O)[C@H]7O)CC[C@@]67C[C@@]57CC[C@]4(C)C31)OC(O)C1(C)OC21 (stereo not given in full),> 92
17,CC(C)(C)OC=O,> 92
18,Cc1ccccc1C#N,> 92
19,C=Cc1ccccc1C=C,> 92
20,CC(C)=CCC/C(C)=C/C=O,> 92
